# Results as given in PubChem BioAssay (NCI).
# About 79,000 compounds went through this panel and 15% of them were active in at least one assay; those are over-represented in the sample as a whole. A number with no mark means an inactive call. The source made the active and inactive calls. Cut-off read from the data, not from the text of the source: active = growth inhibition above about 70%; inactive = the rest.
# Columns and labels:
# [1] = NCI Yeast Anticancer Drug Screen. Data for the rad50 strain (AID 155);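 note: 0% = growth of vehicle-only cultures of the same strain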; details: S. cerevisiae rad50 strain growth inhibition; at 50.0 µM; hits give high values
# Summary of the method: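 A DNA repair-deficient yeast mutant serves as the test organism; compound-induced growth inhibition is calculated against vehicle-treated cells.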
# [2] = NCI Yeast Anticancer Drug Screen. Data for the mec2-1 strain (AID 157); details: S. cerevisiae mec2-1 strain, at 50.0 µM, hits give high values
# Summary of the method: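 Compounds were applied to mec2-1 yeast cells. Their growth was then compared with that of vehicle-treated cultures to give growth inhibition.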
# [3] = NCI Yeast Anticancer Drug Screen. Data for the sgs1 mgt1 strain (AID 161);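 note: 0% = growth of cultures given vehicle only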; details: S. cerevisiae sgs1 mgt1 strain, at 50.0 µM, hits give high values
# Summary of the method: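 This yeast growth screen uses a strain with defined DNA-repair lesions; compound-treated growth is compared with vehicle-treated growth.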
# [4] = NCI Yeast Anticancer Drug Screen. Data for the cln2 rad14 strain (AID 165);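 note: 0% = growth equal to vehicle treated cultures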; details: S. cerevisiae cln2 rad14 strain, at 50.0 µM, hits give high values
# Summary of the method: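 Strain: cln2 rad14 yeast, altered in cell cycle control and DNA damage repair. Read-out: growth inhibition vs vehicle.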
# [5] = NCI Yeast Anticancer Drug Screen. Data for the bub3 strain (AID 167); details: S. cerevisiae bub3 mutant strain, at 50.0 µM, hits give high values
# Summary of the method: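 Inhibition values come from growth of compound-treated mutant yeast normalised to vehicle-treated controls.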
# [6] = NCI Yeast Anticancer Drug Screen. Data for the mlh1 rad18 strain (AID 175); details: S. cerevisiae mlh1 rad18 strain growth inhibition; at 50.0 µM; hits give high values
# Summary of the method: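 A repair-deficient yeast strain is exposed to test compound, and growth is scored relative to vehicle-treated controls.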
Structure (SMILES),growth inhibition [1],growth inhibition [2],growth inhibition [3],growth inhibition [4],growth inhibition [5],growth inhibition [6]
CCCCCCC#CC(=O)O,7.8%,-3.6%,0.5%,16.1%,-4.3%,30.4%
COc1ccc(N2N=NCC2c2ccccc2[N+](=O)[O-])cc1 (configuration not stated),-10.6%,-11.9%,14.2%,-37.4%,13.6%,20.4%
Cc1ccc2nc(C)ccc2c1,-38.2%,-23.2%,-2.7%,-16.1%,-0.2%,-3.4%
N/C(=N/O)c1cn(C2OC(CO)C(O)C2O)c2ncnc(NO)c12 (configuration not stated),9.65%,-20.6%,-0.2%,-1.15%,-16.1%,4.1%
CCOC(=O)c1cc(C)nc2ccc(Br)cc12,-3.2%,3.45%,-11.2%,-5.85%,4.2%,-11.7%
CN(C)C(=O)CCCCC(=O)N(C)C,16.5%,-5.2%,1.45%,-14.7%,5.65%,-22.2%
O=C1CCCN(Cc2ccccc2)C1,-4.2%,-25.2%,0.35%,1.2%,-0.4%,9.45%
COc1ccc(Cc2cc(O)c(OC)cc2O)cc1,5.55%,17.1%,38.4%,-22.2%,-3.75%,26.8%
CC(=O)Oc1ccc(C(C)(C)C)cc1,10.7%,-7.25%,1.55%,-11.7%,-4.1%,5.15%
CCC(CC)=NNS(=O)(=O)c1cccc2ccccc12,10.7%,-12.4%,-11.7%,-15.7%,-17.9%,-0.1%
C=CCCCCCCCCC(=O)Nc1cc2c3c(c1)CCCN3CCC2,6.95%,8.75%,1.1%,-13.8%,10.6%,20.9%
O=C(O)c1c(Br)c(Br)c(Br)c(Br)c1C(=O)Nc1ccc(Cl)cc1C(F)(F)F,1.35%,10.1%,11.1%,-6.55%,0.3%,13.3%
NCCC1([N+](=O)[O-])CCNCC1,1.9%,-7.2%,-6.15%,-14.7%,-5.3%,14.6%
CCCCCCCCn1c(N)c(C#N)cnc1=S,-27.9%,9.65%,-3.45%,-20.2%,12%,1.2%
CCCCCCCCCCC(CCCCCCCCCC)C1CCCC1,-12.3%,16.1%,0.7%,-14.6%,-12.8%,-12.9%
COc1ccc(C(=C(I)c2ccccc2)c2ccc(OC)cc2)cc1,-31.6%,-26.4%,-11.4%,-15.9%,-25.4%,-18.9%
CC(=O)OCC1OC(OCC[N+](C)(C)C)C(OC(C)=O)C(OC(C)=O)C1OC(C)=O (configuration not stated),-1.65%,14.9%,-15.6%,-2.4%,-7.35%,15.3%
Nc1cc2c3c(cccc3c1)NC2=O,47.5%,14.4%,17.9%,11%,-1.5%,-12.9%
Cc1ccc(NC(=O)/C(Cc2nc3ccc([N+](=O)[O-])cc3[nH]c2=O)=N\NC(=O)C[n+]2ccccc2)c(C)c1,-7.5%,-9.25%,-4.3%,14.9%,15.3%,-7.65%
OC(COc1ccccc1)COc1ccccc1,1.35%,2.45%,16.4%,-18.7%,8.1%,3.1%
O=C1OCC/C1=C1/Nc2ccccc2NC1=O,-13.1%,-24%,-8.1%,-22.2%,-16.4%,-13.8%

Structure (SMILES),growth inhibition [1],growth inhibition [2],growth inhibition [3],growth inhibition [4],growth inhibition [5],growth inhibition [6]
CC(=O)C(C)(C)OC(=O)COc1ccc(Cl)cc1,-39%,-2.75%,-9.45%,43.4%,32.3%,-24.6%
CCOC(=O)C(=CNC(=S)Nc1ccccc1)C(=O)OCC,-24.9%,-22.9%,-23.8%,-17.1%,-13.7%,2.2%
c1ccc(C2=Nc3ccccc3-c3ccccc3N2)cc1,-2.95%,-1.35%,-6.05%,-28.4%,-4.75%,-8.05%
COc1ccc(C2OC3=C(Nc4ccc([N+](=O)[O-])cc4N3)C2=O)cc1 (configuration not stated),-7.25%,-19.3%,-16.8%,-5.35%,-37.9%,-5.8%
COc1cc(C2C3=C(CCCC3=O)N(c3ccc(C)cc3)C3=C2C(=O)CCC3)c([N+](=O)[O-])cc1OC,-10.8%,-4.2%,2.65%,2.2%,4.3%,-0.3%
O=c1oc2ccccc2[n+]([O-])c1-c1ccccc1,-9.9%,-10.8%,-9.35%,16.9%,-18.8%,-17.9%
Cc1ccc([N+](=O)[O-])cc1S(=O)(=O)O,24.4%,13.2%,21.8%,11.7%,20%,2.45%
COc1ccc(-c2cc(C(=O)O)c3cccc(C)c3n2)cc1,35.6%,-1.7%,35%,36.1%,23.8%,47.1%
[Cl][Pt+2][Cl].[NH-]C1CCCC1[NH-] (configuration not stated),13.8%,9%,20.9%,3.8%,21.9%,36.8%
Cc1nn(C)c(NC(=O)c2ccccc2O)c1SC#N,43.3%,-5.35%,16.7%,28.2%,35.2%,10.4%
CNCCCN1CCCCC1,31.8%,16%,22.4%,6.3%,-4.4%,13.6%
N#C/C(=C\c1cccs1)C(=O)c1ccco1,10.2%,4.65%,24.1%,25.2%,17.2%,-5.85%
CCCn1c(SCC)c2ccccc2c1-c1nc(F)nc(F)n1,-11.8%,-21.8%,-6.75%,18.9%,-20.7%,4.1%
COc1cc(O)c2c(c1)C(=O)c1cc3c(c(O)c1C2=O)C(O)C(OC)C(C)(O)C3O (configuration not stated),72.5% (active),54.3%,72% (active),42.6%,64.8%,68.2%
OC1[C@H](O)CN(OCc2ccccc2)C[C@@H]1O (some centres not stated),-13.9%,-2.4%,-15.1%,-20.4%,7.85%,-18.4%
Nc1nc(N)c2cc(S(=O)(=O)c3ccc(Cl)cc3)ccc2n1,21.9%,36.1%,12.5%,-12.2%,17.8%,28.6%
COC(=O)CCc1cc(=O)oc2c3c(cc(OC)c12)OC1OC(=O)CC31 (configuration not stated),-24%,-22.3%,-19.1%,6.4%,-20.1%,-7.25%
NCCCCC(N)C(=O)O (configuration not stated),7.4%,9.25%,-33.9%,8.55%,-2.1%,22%
[O-]c1c(Cl)c(Cl)c(O[P+](c2ccccc2)(c2ccccc2)c2ccccc2)c(Cl)c1Cl,99.2% (active),99.4% (active),99.5% (active),97.9% (active),99% (active),99.2% (active)
CCC1(C)C(=O)c2ccccc2N(C)C1=O (configuration not stated),-5.55%,-10.1%,-9.5%,-37.9%,5%,-6.25%
Nc1ccc2nc(-c3ccccc3)[nH]c2c1,-13.8%,-8.65%,-13.3%,1.55%,0.6%,-3.8%
